Results taken from the supplement of paper PMC11732987, “Enantioselective OTUD7B fragment discovery through chemoproteomics screening and high-throughput optimisation” (Communications Chemistry, 2025).

Key:
Test in all cases: log2 ratio of Biotin-Ahx-Ub-VS probe labelling (fragment/DMSO); higher = less target engagement (more negative = stronger competition), active = hit call of the paper (q ≤ 0.05, log2 ratio ≤ -1)
Conditions in all cases: compound concentration: 200 uM; treatment time: 3 h
OTUD6B = biological target: T1, OTUD6B (UniProt Q8N6M0)
T1 sequence (whole entry): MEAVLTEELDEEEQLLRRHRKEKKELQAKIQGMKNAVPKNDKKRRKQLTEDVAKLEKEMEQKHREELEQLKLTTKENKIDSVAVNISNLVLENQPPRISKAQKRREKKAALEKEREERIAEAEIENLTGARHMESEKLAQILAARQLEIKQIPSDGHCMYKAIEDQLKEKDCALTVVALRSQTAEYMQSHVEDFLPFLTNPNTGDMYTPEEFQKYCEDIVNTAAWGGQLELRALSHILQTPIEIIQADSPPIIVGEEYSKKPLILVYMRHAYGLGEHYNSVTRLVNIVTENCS
Outline: (§1)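 Lysate from HEK293T cells, 495 µg per sample in Tris/CHAPS/IGEPAL buffer with protease inhibitors, was treated for 3 h in triplicate with fragment at 200 µM or vehicle. Biotin-Ahx-Ub-VS was next added at 0.5 µM final for 1 h. The labelled DUBs were enriched with NeutrAvidin, digested with LysC and trypsin, and run by diaPASEF LC-MS/MS, with values given as average log2 fragment/vehicle ratios by unpaired t-test on global-median-normalised Spectronaut quantities of proteins with ≥2 unique peptides.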

OTUD7B = biological target: T2, OTUD7B (UniProt Q6GQQ9)
T2 sequence (whole entry): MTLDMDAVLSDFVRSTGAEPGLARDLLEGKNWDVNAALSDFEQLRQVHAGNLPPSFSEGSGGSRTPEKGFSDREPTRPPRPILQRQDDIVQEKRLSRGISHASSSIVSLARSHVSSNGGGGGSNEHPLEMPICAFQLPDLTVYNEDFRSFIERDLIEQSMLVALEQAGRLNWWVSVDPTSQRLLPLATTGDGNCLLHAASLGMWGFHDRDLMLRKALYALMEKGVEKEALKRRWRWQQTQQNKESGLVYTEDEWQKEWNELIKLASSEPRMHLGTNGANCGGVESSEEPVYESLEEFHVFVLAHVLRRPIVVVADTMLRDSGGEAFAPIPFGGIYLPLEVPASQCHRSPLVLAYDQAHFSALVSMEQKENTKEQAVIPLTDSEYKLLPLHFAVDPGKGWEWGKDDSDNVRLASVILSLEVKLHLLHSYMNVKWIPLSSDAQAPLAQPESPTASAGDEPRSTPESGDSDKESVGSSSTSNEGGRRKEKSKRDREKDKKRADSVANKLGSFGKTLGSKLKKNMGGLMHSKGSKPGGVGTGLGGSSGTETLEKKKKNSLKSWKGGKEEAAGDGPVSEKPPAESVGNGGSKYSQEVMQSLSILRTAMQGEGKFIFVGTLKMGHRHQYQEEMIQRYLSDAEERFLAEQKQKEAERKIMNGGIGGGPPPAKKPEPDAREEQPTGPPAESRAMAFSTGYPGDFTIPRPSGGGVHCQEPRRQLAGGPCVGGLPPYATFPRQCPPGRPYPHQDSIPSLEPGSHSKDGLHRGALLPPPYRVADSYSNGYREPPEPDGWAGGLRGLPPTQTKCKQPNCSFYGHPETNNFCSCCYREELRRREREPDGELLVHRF
Outline: as §1

PRPF8 = PRPF8 (UniProt Q6P2Q9)
Outline: as §1

PSMD7 = biological target: T3, PSMD7 (UniProt P51665)
T3 sequence (whole entry): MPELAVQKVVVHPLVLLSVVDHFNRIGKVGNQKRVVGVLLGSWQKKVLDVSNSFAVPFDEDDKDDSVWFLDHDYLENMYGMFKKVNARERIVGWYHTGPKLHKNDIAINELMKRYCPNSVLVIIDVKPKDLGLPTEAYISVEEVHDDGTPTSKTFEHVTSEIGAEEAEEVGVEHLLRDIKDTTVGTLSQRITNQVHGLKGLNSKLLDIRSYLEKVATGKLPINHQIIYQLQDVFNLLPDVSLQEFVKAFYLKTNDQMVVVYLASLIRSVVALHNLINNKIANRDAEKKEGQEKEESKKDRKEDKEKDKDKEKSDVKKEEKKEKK
Outline: as §1

UCHL1 = UCHL1 (UniProt P09936)
Chain of UCHL1 (P09936 whole entry, looked up): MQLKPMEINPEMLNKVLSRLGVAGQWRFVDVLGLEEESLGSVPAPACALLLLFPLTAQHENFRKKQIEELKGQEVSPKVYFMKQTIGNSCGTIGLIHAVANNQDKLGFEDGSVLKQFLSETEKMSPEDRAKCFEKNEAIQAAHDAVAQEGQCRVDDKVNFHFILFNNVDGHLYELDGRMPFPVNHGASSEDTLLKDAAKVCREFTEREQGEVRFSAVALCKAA
Outline: as §1

UCHL3 = biological target: T4, UCHL3 (UniProt P15374)
T4 sequence (whole entry): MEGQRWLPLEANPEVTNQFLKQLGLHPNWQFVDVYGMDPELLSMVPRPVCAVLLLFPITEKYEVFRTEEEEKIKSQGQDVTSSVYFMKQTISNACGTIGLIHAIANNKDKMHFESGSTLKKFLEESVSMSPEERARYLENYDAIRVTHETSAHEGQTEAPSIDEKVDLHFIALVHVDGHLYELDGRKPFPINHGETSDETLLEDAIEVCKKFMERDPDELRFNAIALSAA
Outline: as §1

UCHL5 = biological target: T5, UCHL5 (UniProt Q9Y5K5)
T5 sequence (whole entry): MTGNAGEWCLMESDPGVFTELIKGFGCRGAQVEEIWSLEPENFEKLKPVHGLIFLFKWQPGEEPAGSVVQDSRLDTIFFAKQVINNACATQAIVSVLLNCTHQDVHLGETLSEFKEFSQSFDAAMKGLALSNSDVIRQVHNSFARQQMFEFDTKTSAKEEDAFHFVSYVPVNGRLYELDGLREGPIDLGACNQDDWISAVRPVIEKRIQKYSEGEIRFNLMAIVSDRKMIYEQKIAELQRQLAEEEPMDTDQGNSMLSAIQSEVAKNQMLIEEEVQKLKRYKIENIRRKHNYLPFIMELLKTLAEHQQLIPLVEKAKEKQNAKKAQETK
Outline: as §1

USP10 = USP10 (UniProt Q14694)
Chain of USP10 (Q14694 whole entry): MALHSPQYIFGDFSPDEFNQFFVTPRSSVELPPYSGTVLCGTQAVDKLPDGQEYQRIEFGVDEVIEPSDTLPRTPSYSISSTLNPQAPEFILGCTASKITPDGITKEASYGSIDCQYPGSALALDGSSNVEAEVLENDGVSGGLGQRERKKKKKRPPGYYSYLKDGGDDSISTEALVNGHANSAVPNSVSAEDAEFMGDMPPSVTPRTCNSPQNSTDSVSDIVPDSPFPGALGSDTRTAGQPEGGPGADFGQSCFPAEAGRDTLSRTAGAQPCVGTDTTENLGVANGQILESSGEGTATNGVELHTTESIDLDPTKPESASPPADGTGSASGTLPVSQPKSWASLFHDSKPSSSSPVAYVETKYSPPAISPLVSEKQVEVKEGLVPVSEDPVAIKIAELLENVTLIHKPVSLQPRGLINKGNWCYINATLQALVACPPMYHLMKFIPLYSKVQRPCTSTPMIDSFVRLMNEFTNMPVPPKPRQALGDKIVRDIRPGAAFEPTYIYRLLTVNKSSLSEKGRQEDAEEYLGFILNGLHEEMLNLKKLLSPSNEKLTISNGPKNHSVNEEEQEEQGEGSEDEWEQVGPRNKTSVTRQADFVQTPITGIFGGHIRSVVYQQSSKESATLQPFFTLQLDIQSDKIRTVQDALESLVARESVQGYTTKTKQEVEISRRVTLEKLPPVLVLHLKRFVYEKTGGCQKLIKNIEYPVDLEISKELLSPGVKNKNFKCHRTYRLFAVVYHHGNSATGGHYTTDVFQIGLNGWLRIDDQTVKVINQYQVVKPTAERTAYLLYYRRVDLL
Outline: as §1

USP15 = biological target: T6, USP15 (UniProt Q9Y4E8)
T6 sequence (whole entry): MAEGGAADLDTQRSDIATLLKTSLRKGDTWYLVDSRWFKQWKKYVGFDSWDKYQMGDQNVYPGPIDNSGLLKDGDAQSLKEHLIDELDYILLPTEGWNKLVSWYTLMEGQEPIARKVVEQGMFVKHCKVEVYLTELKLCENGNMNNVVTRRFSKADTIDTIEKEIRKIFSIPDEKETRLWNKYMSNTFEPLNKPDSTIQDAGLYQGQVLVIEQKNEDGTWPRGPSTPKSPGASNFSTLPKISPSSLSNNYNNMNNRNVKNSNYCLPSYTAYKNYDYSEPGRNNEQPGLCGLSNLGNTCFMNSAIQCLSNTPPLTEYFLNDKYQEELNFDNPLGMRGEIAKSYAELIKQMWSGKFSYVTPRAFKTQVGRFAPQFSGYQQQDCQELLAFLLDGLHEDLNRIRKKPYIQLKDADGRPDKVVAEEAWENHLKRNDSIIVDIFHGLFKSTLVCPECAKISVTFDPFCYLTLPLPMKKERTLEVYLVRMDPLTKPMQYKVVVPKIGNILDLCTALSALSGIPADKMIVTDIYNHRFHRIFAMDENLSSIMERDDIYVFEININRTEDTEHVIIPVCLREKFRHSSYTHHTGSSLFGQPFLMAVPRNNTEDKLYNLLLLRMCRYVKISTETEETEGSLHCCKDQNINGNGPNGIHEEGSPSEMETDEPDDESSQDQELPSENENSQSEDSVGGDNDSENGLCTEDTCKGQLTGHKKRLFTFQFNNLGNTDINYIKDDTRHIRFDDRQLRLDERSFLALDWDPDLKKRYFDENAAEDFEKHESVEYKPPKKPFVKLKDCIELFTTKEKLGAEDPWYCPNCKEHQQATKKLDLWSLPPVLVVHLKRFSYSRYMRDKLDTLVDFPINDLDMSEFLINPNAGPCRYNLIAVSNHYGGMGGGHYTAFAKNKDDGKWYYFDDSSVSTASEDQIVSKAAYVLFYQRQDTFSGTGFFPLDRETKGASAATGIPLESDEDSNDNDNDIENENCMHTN
Outline: as §1

USP16 = USP16 (UniProt Q9Y5T5)
Chain of USP16 (Q9Y5T5 whole entry, looked up): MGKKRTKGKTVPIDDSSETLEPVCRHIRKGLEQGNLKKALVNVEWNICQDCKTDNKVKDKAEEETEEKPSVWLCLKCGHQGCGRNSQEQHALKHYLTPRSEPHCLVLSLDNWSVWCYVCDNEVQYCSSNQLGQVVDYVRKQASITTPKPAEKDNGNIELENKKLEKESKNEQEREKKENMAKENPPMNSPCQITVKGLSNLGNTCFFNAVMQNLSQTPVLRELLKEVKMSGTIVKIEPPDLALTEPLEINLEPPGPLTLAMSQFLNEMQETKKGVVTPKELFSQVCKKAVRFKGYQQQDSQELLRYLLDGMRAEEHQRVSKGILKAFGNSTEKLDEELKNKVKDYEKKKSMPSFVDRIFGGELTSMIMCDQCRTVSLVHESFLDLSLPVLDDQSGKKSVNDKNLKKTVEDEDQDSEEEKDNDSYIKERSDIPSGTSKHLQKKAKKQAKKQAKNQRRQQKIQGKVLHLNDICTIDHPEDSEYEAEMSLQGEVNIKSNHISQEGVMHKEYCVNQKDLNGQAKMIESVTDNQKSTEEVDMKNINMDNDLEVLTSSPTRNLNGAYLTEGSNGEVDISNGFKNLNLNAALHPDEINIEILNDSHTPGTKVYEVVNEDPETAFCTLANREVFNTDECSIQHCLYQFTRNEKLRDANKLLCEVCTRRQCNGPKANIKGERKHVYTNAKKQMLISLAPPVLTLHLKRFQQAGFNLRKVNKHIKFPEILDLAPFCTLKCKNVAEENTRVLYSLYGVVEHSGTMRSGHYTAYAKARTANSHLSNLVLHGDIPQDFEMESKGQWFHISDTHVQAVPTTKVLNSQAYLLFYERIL
Outline: as §1

Measured: log2 ratio of Biotin-Ahx-Ub-VS probe labelling

O=C(CCl)N(Cc1ccsc1)C1CC1
inactive: OTUD6B 0.0351 | OTUD7B -0.317 | PRPF8 -0.0299 | PSMD7 -0.114 | UCHL1 -0.773 | UCHL3 0.415 | UCHL5 -0.238 | USP10 -0.125 | USP15 0.02 | USP16 0.463
